SMILES strings stand for the structures. The source made the active and inactive calls. Unless noted, how the calls were made is not given here.

A short description of experiment [1]: resazurin metabolic signal in HepG2 cells – cell-based, resazurin fluorescence, 24 h, PK04 Diversity Set, profiling panel (AID 1172). The following applies: HepG2 viability, higher = more signal.
A short description of experiment [2]: budding yeast growth changes without added modifier – OD600, strain BY4716, 24 h, basal condition, primary screen (AID 1173). The conditions noted are these: S. cerevisiae BY4716 growth, OD600, 24 h; higher = more signal, called active from +8 up or from −8 down.
Experiment [3] is described as follows: viability profiling in MM1S myeloma cells – cell-based, resazurin fluorescence, basal, 24 h, PK04 Diversity Set, profiling panel (AID 1174).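 Further: MM1S multiple myeloma cell line.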 The following applies: higher = more signal, called active from +8 up or from −8 down. (In general: Alamar Blue is a resazurin reagent that responds to reducing activity.)
In experiment [4] the target is Dihydroorotate dehydrogenase (quinone), mitochondrial (Plasmodium falciparum (isolate 3D7)) (UniProt Q08210). The experiment in a line: inhibition of P. falciparum DHODH – biochemical, C-terminal His tag, absorbance 600 nm, primary screen (AID 1175).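 Further: recombinant parasite enzyme with a five histidine tag at its C terminus.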 The conditions noted are these: PfDHODH enzyme, DCIP absorbance 600 nm; higher = more signal, called active from +8 up or from −8 down.
Dihydroorotate dehydrogenase (quinone), mitochondrial (Plasmodium falciparum (isolate 3D7)), sequence (Q08210 whole entry, looked up): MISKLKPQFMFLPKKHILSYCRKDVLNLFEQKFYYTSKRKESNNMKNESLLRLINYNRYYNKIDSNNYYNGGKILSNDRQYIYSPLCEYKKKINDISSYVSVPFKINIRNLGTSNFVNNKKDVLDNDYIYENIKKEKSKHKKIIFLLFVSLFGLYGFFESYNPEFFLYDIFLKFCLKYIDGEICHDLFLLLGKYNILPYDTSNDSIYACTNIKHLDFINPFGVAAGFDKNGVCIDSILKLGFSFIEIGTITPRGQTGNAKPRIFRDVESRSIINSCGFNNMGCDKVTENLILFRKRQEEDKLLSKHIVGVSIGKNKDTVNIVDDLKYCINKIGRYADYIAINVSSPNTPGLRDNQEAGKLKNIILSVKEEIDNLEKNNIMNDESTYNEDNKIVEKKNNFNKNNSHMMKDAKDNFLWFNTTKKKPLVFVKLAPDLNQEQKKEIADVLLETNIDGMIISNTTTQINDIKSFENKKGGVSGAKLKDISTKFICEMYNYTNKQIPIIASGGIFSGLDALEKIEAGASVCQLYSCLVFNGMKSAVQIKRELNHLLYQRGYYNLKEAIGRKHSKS

Experiment [5] can be described thus: inhibition of PAO1 biofilm formation – strain PAO1, LB-PBS medium, absorbance 600 nm, primary screen (AID 1176). The conditions noted are these: P. aeruginosa PAO1 growth/biofilm, A600, 12 h; higher = more signal.
Experiment [6] can be described thus: growth modulation of vineyard yeast isolate – strain RM11-1a, OD600, basal, 24 h, primary screen (AID 1177).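 Further: cultures grown under basal conditions with no added stressor.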 The following applies: S. cerevisiae RM11-1a growth, OD600, 24 h; higher = more signal, called active from +8 up or from −8 down.
Experiment [7] in a line: growth of efflux-deficient E. coli DRC39 – strain DRC39, OD650, 24 h, E. coli filamentation inducers, primary screen (AID 1178).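 Further: growth measured as culture turbidity by optical density at 650 nm.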 The conditions noted are these: E. coli DRC39 acrAB, higher = more signal, called active from +8 up or from −8 down.
Experiment [8] in a line: growth of efflux-deficient E. coli DRC39 – strain DRC39, OD650, 48 h, E. coli filamentation inducers, primary screen (AID 1179).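 Further: screen aims at cell division blockers that make cells filament.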 The following applies: E. coli DRC39 delta-acrAB growth, higher = more signal, called active from +8 up or from −8 down.
A short description of experiment [9]: viability profiling in RPMI8226 myeloma cells – cell-based, resazurin fluorescence, basal, 24 h, PK04 Diversity Set, profiling panel (AID 1180).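 Further: RPMI8826 multiple myeloma cell line at 5000 cells per well.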 The conditions noted are these: higher = more signal.
In experiment [10] the target is E3 ubiquitin-protein ligase XIAP (Homo sapiens) (UniProt P98170). The experiment in a line: small molecules binding XIAP protein – biophysical, small-molecule microarray, fluorescence 635 nm, primary screen (AID 1181).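 Further: score merges 667 nm emission and signal to noise over triplicate slides.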 The conditions noted are these: higher = more signal.
E3 ubiquitin-protein ligase XIAP (Homo sapiens), sequence (P98170 whole entry, looked up, the tested form may be a part): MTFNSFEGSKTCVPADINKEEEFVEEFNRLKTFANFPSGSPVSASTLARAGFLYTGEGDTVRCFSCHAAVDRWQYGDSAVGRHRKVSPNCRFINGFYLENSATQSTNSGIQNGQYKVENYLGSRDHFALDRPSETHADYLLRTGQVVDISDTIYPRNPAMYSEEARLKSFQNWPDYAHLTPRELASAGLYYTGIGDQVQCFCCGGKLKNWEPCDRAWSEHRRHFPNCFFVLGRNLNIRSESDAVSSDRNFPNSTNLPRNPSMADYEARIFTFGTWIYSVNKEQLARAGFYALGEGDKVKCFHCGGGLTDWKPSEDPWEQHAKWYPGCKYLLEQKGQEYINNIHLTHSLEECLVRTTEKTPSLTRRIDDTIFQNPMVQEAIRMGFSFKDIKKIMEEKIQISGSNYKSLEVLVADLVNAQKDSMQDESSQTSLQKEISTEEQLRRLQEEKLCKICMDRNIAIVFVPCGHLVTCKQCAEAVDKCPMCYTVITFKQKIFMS
Experiment [11] relates to XIP peptide (Xip251-270) binding. The experiment in a line: XIP fragment 251-270 binding compounds – biochemical, small-molecule microarray, fluorescence 635/667 nm, 0.1 µg/mL protein, primary screen (AID 1182). The following applies: fluorescent protein binding, 635 nm, higher = more signal, called active from +8 up or from −8 down.
The test system of a further experiment is XIP peptide (Xip251-270). Nature of the experiment: compounds binding XIP fragment 251-270 – biochemical, small-molecule microarray, fluorescence 635/667 nm, 0.5 µg/mL protein, primary screen (AID 1183). The conditions noted are these: fluorescence 635 nm, higher = more signal.
Experiment [12] in a line: blood-stage malaria parasite viability loss – strain 3D7, DAPI fluorescence, 100 nL, primary screen (AID 1184).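 Further: parasites grown inside human red blood cells in medium with human serum.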 The conditions noted are these: P. falciparum 3D7 growth, 3 d, higher = more signal.
Experiment [13] concerns the target Homeobox protein Hox-A13 (Mus musculus) (UniProt Q62424). Nature of the experiment: disruptors of Hoxa13 oligonucleotide interaction – biochemical, fluorescence polarization, labeled oligonucleotide, primary screen (AID 1185). The conditions noted are these: Hoxa13:DNA binding, 15 min, higher = more signal, called active from +8 up or from −8 down. In general terms: Fluorescence polarisation rises when a labelled molecule tumbles more slowly, as on binding a larger partner.

Experiment [14] in a line: blockers of DNA damage checkpoint Chk1 activation – imaging, HeLa, hydroxyurea, phospho-Chk1 antibody, percent positive cells, primary screen (AID 1186). The conditions noted are these: hydroxyurea-induced phospho-Chk1 immunofluorescence imaging, higher = more signal.
A short description of experiment [15]: blockers of DNA damage checkpoint Chk1 activation – imaging, HeLa, hydroxyurea, phospho-Chk1 nuclear intensity, primary screen (AID 1187). The conditions noted are these: hydroxyurea-induced phospho-Chk1 immunofluorescence imaging, higher = more signal.

Homeobox protein Hox-A13 (Mus musculus), sequence (Q62424 whole entry, looked up): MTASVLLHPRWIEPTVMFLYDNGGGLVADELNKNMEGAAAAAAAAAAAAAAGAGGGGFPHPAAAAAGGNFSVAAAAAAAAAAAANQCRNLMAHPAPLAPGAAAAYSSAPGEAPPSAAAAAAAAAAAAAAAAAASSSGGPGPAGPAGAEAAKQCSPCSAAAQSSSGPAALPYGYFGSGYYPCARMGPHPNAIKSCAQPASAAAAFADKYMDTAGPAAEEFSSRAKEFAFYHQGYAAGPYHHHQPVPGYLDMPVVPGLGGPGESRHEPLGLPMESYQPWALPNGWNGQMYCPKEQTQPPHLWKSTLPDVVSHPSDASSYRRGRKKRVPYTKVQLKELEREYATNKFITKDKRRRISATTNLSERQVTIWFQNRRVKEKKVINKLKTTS

As to `CCOc1ccc(N2C(=O)CSC2c2cccc([N+](=O)[O-])c2)cc1` (centres undefined), the z-score is 0.296 in [1]; 0.269 (inactive) in experiment [2]; -0.0959 (inactive) in [3]; -0.0902 (inactive) in [5]; 0.791 (inactive) in experiment [6]; 0.754 (inactive) in [7]. In addition, the z-score in experiment [8] is 0.908 (inactive); in [9], -0.0239; in experiment [12], 0.268; in experiment [13], -0.0449 (inactive); in [14], -0.139 (inactive); in experiment [15] it was -0.0398 (inactive). Further, the composite z-score was -0.274 (inactive) in [4], -0.183 in [10], 0.115 (inactive) in experiment [11] and 0.193 in the experiment with XIP peptide (Xip251-270).

`CCOC(=O)[C@H]1C/C=C/C[C@H](C(=O)OCC)C(=O)O[C@H]2[C@@H](OC)O[C@H](CO)[C@@H](OC(=O)c3ccc(Br)cc3)[C@@H]2OC1=O`: the z-score in [1] was -0.349; in experiment [2], -0.775 (inactive); in experiment [3] it was -1.77 (inactive); in experiment [5], 0.787 (inactive); in experiment [6], 0.807 (inactive); in experiment [7], 0.612 (inactive). The z-score in experiment [8] was 0.485 (inactive); in experiment [9], -2.49; in experiment [12], -1.11; in experiment [13], -1.2 (inactive); in experiment [14] it was -0.0241 (inactive); in experiment [15], 0.237 (inactive). Besides, the composite z-score is -1.88 (inactive) in experiment [4], -0.283 in experiment [10], 0.146 (inactive) in experiment [11] and -0.103 in the experiment on XIP peptide (Xip251-270).

For the compound `Cc1ccc(/C=C/C=O)cc1`, the z-score in experiment [1] is -0.466; in experiment [2], -1.75 (inactive); in experiment [3] it was -0.509 (inactive); in experiment [5], -0.64 (inactive); in [6], 0.213 (inactive); in experiment [7], 0.562 (inactive). For the same compound, the z-score in experiment [8] is 0.386 (inactive); in experiment [9], 0.812; in [12] it was 1.39; in experiment [13] it was -1.15 (inactive); in [14], 0.503 (inactive); in [15] it was 0.713 (inactive). Besides, the composite z-score was -0.962 (inactive) in experiment [4], -0.214 in experiment [10], 0.551 (inactive) in [11] and 0.284 in the experiment on XIP peptide (Xip251-270).

Take `CO[C@H]1O[C@H](CO)[C@@H](OC(=O)Nc2ccccc2)[C@@H]2OC(=O)[C@@H](Cc3ccc4ccccc4c3)C/C=C/C[C@H](Cc3ccc4ccccc4c3)C(=O)O[C@@H]12`: the z-score is -1.72 in [1]; -0.456 (inactive) in experiment [2]; -0.588 (inactive) in experiment [3]; 0.509 (inactive) in experiment [5]; -0.474 (inactive) in [6]; 1.13 (inactive) in experiment [7]. Besides, the z-score in experiment [8] was 1.09 (inactive); in experiment [9], -1.15; in experiment [12], -0.492; in experiment [13] it was -3.03 (inactive); in [14] it was -0.956 (inactive); in [15], -0.96 (inactive). Also, the composite z-score in [4] is -2.21 (inactive); in experiment [10], 1.54; in experiment [11], 1.97 (inactive); in the experiment with XIP peptide (Xip251-270) it was 0.748.

Turning to `O=C(O)C1N=C(c2ccc(OCCCO)cc2)N(c2ccccc2)O1` (centres undefined), the z-score in experiment [1] was -0.0554; in experiment [2], 0.0427 (inactive); in experiment [3] it was -0.258 (inactive); in experiment [5] it was -0.469 (inactive); in experiment [6], 0.0613 (inactive); in experiment [7] it was -0.351 (inactive). For the same compound, the z-score in experiment [8] was 0.46 (inactive); in [9], -0.219; in [12] it was -0.112; in experiment [13], -2.98 (inactive); in experiment [14] it was -0.259 (inactive); in experiment [15], -0.229 (inactive). Also, the composite z-score in [4] is -0.928 (inactive); in experiment [10], -0.22; in experiment [11] it was 1.77 (inactive); with XIP peptide (Xip251-270) it was 0.852.

For `CCCC=C(CCC)[C@@H](NS(=O)(=O)c1ccc(Cl)cc1)c1ccc(C(=O)OC)cc1`, the z-score in experiment [1] was 1.16; in [2], 0.295 (inactive); in [3], 0.349 (inactive); in experiment [5], -0.719 (inactive); in [6] it was -0.907 (inactive); in experiment [7], 0.198 (inactive). In addition, the z-score was -1.16 (inactive) in experiment [8]; 0.0665 in experiment [9]; 0.198 in [12]; -1.43 (inactive) in [13]; 0.47 (inactive) in experiment [14]; 0.175 (inactive) in experiment [15]. In addition, the composite z-score in experiment [4] was -0.336 (inactive); in experiment [10] it was -0.122; in experiment [11] it was -0.126 (inactive); in the experiment with XIP peptide (Xip251-270) it was 0.536.

As to `O=C1[C@H]2C=C(Br)[C@H](C[C@@H]2OCCCCCCO)[C@@]12CO2`, the z-score in experiment [1] was -0.629; in experiment [2], -1.3 (inactive); in [3], -1.43 (inactive); in [5], 0.756 (inactive); in experiment [6], 0.414 (inactive); in experiment [7] it was -0.748 (inactive). Further, the z-score in [8] is -0.602 (inactive); in experiment [9], -0.899; in [12] it was -0.355; in experiment [13], -1.84 (inactive); in experiment [14] it was 0.73 (inactive); in experiment [15], 0.231 (inactive). Also, the composite z-score in [4] was 0.571 (inactive); in experiment [10], -0.395; in experiment [11], -0.358 (inactive); in the experiment on XIP peptide (Xip251-270), -0.777.

`COCCOC(=O)N1C(=O)[C@@]2(c3cc(C#CC4=CCCCC4)ccc31)[C@H](C(N)=O)[C@H]1C(=O)O[C@H](c3ccccc3)[C@H](c3ccccc3)N1[C@@H]2c1ccc(O)cc1`: the z-score in experiment [1] was -0.495; in experiment [2] it was -0.268 (inactive); in experiment [3], -2.03 (inactive); in experiment [5], 1.37 (inactive); in experiment [6] it was -1.07 (inactive); in [7], 0.273 (inactive). The z-score in [8] was 1.03 (inactive); in experiment [9], -4.15; in experiment [12], 0.55; in experiment [13] it was -0.393 (inactive); in [14], -0.371 (inactive); in [15], -0.552 (inactive). The composite z-score was -1.37 (inactive) in experiment [4], -0.223 in [10], 1.79 (inactive) in experiment [11] and 0.769 in the experiment on XIP peptide (Xip251-270).

Take `O=C1C2C=CC(C(O)C=Cc3ccc([N+](=O)[O-])cc3)N(Nc3ccccc3F)C2C(=O)N1c1ccccc1` (centres undefined): the z-score is -0.964 in experiment [1]; 2.18 (inactive) in [2]; -0.747 (inactive) in experiment [3]; 1.58 (inactive) in experiment [5]; 1.6 (inactive) in experiment [6]; -0.388 (inactive) in experiment [7]. Also, the z-score is -0.138 (inactive) in [8]; -0.381 in experiment [9]; -0.448 in experiment [12]; -4.79 (inactive) in experiment [13]; -0.668 (inactive) in [14]; -1.16 (inactive) in experiment [15]. The composite z-score in experiment [4] is 1.06 (inactive); in experiment [10] it was 0.0101; in experiment [11] it was 0.308 (inactive); in the experiment on XIP peptide (Xip251-270) it was 0.774.
